Measurements: the supplement of paper PMC11732987, “Enantioselective OTUD7B fragment discovery through chemoproteomics screening and high-throughput optimisation” (Communications Chemistry, 2025)
Values without a mark were called inactive.

Compound: CC1CCCCC1NC(=O)CCl
Assay: log2 ratio of Biotin-Ahx-Ub-VS probe labelling (fragment/DMSO); higher = less target engagement (more negative = stronger competition), active = hit call of the paper (q ≤ 0.05, log2 ratio ≤ -1)
Settings: compound concentration: 200 uM; treatment time: 3 h
In short: (§1)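 Global-median-normalised Spectronaut label-free quantities were compared by unpaired t-test, and values are average log2 ratios of fragment over vehicle. Only proteins with ≥2 unique peptides were used. HEK293T lysate (495 µg per sample) was treated in triplicate with fragment at 200 µM or vehicle for 3 h and then with Biotin-Ahx-Ub-VS at 0.5 µM final for 1 h. Labelled DUBs were then NeutrAvidin-enriched, digested with LysC and trypsin, and run by diaPASEF LC-MS/MS.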

Sequence of UniProt P62068 (P62068 whole entry): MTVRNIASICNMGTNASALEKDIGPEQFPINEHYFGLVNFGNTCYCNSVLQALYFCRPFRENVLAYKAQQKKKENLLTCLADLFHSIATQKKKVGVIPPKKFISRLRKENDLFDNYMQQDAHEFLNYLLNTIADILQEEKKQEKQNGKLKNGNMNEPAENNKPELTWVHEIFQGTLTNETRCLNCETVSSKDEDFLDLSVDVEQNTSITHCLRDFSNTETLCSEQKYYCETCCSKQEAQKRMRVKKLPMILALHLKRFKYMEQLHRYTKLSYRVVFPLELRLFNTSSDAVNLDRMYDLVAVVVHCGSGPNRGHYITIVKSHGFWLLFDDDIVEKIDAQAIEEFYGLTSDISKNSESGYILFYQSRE
Sequence of UniProt Q92905 (Q92905 whole entry, looked up): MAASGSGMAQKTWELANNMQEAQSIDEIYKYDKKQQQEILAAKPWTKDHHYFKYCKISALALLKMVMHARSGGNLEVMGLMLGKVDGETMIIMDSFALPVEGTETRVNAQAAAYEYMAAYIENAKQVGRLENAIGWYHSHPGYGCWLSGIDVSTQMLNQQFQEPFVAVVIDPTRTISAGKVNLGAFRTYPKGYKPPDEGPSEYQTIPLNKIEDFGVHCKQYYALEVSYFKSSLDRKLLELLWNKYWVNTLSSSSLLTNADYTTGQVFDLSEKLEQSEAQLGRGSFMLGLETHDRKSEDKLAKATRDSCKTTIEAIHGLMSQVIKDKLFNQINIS
Sequence of UniProt Q8TE49 (Q8TE49 whole entry): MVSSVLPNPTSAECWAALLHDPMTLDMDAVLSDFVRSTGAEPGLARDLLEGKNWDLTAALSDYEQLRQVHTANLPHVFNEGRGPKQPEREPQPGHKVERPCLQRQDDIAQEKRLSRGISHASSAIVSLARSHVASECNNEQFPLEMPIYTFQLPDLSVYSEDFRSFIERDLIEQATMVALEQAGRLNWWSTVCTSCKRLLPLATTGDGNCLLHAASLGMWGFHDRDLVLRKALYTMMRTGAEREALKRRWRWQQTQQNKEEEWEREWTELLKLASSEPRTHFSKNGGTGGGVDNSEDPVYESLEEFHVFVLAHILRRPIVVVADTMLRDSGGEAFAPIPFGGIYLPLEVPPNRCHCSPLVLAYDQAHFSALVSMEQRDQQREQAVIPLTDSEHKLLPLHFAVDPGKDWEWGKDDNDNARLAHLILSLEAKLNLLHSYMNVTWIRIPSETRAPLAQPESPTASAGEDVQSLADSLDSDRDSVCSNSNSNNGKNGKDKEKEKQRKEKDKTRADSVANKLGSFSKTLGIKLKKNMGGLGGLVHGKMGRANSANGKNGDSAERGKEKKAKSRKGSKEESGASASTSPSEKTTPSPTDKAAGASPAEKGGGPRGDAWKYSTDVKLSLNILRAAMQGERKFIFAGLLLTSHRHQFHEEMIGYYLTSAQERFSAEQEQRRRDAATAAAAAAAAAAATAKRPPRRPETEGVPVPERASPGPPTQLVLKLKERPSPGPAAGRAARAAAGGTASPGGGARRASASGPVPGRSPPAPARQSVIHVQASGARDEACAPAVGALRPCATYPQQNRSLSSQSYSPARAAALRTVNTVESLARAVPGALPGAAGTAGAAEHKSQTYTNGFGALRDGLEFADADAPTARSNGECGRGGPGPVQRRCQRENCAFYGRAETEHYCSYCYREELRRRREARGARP
Sequence of UniProt Q9UGI0 (Q9UGI0 whole entry): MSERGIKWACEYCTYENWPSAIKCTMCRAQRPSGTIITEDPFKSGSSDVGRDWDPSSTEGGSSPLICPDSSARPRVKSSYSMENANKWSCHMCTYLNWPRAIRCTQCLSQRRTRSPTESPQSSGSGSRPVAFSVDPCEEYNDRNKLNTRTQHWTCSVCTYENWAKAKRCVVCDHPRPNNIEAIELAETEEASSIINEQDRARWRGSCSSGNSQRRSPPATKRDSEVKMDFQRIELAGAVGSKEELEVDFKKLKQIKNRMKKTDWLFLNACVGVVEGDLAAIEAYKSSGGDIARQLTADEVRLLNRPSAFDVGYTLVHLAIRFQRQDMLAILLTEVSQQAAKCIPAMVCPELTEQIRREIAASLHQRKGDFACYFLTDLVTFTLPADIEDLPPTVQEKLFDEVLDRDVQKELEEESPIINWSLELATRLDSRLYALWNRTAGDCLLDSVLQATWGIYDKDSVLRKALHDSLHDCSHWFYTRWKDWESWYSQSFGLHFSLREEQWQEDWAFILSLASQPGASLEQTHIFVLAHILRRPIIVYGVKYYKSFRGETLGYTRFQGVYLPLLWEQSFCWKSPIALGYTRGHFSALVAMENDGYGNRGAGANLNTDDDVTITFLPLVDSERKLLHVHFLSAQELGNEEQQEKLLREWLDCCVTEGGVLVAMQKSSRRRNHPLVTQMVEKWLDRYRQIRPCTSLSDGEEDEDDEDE
Sequence of UniProt Q9Y5T5 (Q9Y5T5 whole entry, looked up): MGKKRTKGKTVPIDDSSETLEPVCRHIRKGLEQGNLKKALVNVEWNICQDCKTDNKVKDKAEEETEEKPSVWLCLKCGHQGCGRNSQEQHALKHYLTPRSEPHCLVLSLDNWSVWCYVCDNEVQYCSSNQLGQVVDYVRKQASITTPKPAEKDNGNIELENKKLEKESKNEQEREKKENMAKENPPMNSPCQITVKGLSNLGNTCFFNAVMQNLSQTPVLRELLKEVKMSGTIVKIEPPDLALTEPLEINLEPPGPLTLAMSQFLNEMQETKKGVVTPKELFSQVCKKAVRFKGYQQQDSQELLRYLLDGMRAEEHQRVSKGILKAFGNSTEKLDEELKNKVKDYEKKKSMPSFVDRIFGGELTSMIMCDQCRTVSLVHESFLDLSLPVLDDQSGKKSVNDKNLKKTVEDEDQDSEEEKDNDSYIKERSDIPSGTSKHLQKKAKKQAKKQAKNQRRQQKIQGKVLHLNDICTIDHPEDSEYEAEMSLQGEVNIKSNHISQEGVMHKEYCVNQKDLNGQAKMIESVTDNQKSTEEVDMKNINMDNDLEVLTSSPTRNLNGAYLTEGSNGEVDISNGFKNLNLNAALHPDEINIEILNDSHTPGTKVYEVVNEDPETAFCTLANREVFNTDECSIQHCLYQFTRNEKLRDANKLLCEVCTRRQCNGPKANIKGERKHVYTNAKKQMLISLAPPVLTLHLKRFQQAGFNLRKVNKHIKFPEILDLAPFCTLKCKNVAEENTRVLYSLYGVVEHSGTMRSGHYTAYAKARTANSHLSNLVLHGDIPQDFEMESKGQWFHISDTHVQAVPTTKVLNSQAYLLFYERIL
Sequence of UniProt P51665 (P51665 whole entry): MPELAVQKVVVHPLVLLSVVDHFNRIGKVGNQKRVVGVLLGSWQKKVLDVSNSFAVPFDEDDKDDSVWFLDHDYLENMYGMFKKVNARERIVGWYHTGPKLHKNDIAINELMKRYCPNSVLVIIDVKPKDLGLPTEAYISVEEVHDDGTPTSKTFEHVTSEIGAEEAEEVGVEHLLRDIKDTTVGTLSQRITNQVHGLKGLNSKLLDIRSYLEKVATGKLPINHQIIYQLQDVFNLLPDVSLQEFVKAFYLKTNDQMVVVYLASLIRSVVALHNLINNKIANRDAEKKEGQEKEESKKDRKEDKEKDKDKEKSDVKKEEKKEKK
Sequence of UniProt Q86UV5 (Q86UV5 whole entry): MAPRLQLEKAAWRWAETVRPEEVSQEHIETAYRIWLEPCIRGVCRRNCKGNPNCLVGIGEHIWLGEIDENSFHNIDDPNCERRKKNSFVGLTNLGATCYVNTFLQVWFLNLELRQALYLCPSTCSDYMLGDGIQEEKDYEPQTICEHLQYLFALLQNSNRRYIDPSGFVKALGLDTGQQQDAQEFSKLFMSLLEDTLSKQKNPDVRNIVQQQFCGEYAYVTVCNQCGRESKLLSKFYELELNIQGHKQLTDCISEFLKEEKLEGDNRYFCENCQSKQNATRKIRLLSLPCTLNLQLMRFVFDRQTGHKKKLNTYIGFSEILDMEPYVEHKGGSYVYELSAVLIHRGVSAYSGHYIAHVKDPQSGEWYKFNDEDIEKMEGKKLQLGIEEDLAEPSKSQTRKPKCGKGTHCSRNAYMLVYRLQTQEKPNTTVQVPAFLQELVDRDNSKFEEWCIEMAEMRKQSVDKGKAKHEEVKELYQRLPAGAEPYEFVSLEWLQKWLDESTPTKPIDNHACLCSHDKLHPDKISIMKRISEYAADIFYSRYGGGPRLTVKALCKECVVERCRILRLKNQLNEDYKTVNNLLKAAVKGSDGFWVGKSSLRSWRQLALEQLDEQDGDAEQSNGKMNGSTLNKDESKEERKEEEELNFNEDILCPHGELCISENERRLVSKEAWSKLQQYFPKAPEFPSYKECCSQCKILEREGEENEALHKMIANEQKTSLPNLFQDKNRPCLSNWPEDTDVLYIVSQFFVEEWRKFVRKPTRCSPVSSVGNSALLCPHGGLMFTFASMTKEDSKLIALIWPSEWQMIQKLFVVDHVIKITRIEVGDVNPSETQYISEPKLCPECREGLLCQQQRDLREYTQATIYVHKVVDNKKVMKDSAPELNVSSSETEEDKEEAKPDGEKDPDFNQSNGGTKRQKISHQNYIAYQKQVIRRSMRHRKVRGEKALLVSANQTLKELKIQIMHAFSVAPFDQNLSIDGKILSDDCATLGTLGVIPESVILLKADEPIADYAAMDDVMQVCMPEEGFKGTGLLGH
Sequence of UniProt Q9Y5K5 (Q9Y5K5 whole entry): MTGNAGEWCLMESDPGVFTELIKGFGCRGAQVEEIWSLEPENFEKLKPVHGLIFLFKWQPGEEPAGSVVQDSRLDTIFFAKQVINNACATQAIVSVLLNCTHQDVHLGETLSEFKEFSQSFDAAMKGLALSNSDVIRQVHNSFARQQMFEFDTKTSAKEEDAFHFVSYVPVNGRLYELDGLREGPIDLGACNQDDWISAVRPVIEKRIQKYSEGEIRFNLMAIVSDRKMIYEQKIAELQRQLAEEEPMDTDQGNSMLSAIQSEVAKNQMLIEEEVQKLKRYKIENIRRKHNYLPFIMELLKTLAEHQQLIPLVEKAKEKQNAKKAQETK

Target	log2 ratio of Biotin-Ahx-Ub-VS probe labelling
YOD1 (UniProt Q5VVQ6)	0.0365
UCHL5 (UniProt Q9Y5K5)	-0.168
UniProt Q9P2H5	0.0516
USP19 (UniProt O94966)	-0.108
OTUD6B (UniProt Q8N6M0)	0.0184
USP24 (UniProt Q9UPU5)	-0.426
UniProt Q9UGI0	-0.605
USP36 (UniProt Q9P275)	-0.354
USP10 (UniProt Q14694)	-0.0935
USP47 (UniProt Q96K76)	0.00775
USP5 (UniProt P45974)	-0.0515
USP28 (UniProt Q96RU2)	-0.669
USP46 (UniProt P62068)	0.206
USP8 (UniProt P40818)	-0.13
UCHL1 (UniProt P09936)	-1.18 (active)
UniProt Q8TE49	-1.99 (active)
USP16 (UniProt Q9Y5T5)	0.199
OTUD5 (UniProt Q96G74)	-0.556
PSMD7 (UniProt P51665)	0.132
USP22 (UniProt Q9UPT9)	-0.0563
COPS5 (UniProt Q92905)	-0.102
USP48 (UniProt Q86UV5)	-0.24
OTUD7B (UniProt Q6GQQ9)	-1.86 (active)
OTUD4 (UniProt Q01804)	-0.763

Compound: CC1CCCCN1C(=O)CCl
Assay: as above
Settings: compound concentration: 200 uM; treatment time: 3 h
In short: as §1

Target	log2 ratio of Biotin-Ahx-Ub-VS probe labelling
YOD1 (UniProt Q5VVQ6)	-0.412
UCHL5 (UniProt Q9Y5K5)	-0.283
UniProt Q9P2H5	-0.0828
USP19 (UniProt O94966)	-0.341
OTUD6B (UniProt Q8N6M0)	-0.269
USP24 (UniProt Q9UPU5)	-0.579
UniProt Q9UGI0	-1.13 (active)
USP36 (UniProt Q9P275)	-0.058
USP10 (UniProt Q14694)	-0.0758
USP47 (UniProt Q96K76)	-0.363
USP5 (UniProt P45974)	-0.178
USP28 (UniProt Q96RU2)	-0.421
USP46 (UniProt P62068)	-0.116
USP8 (UniProt P40818)	-0.147
UCHL1 (UniProt P09936)	-1.34 (active)
UniProt Q8TE49	-0.301
USP16 (UniProt Q9Y5T5)	-0.203
OTUD5 (UniProt Q96G74)	-0.67
PSMD7 (UniProt P51665)	-0.25
USP22 (UniProt Q9UPT9)	0.000369
COPS5 (UniProt Q92905)	-0.0488
USP48 (UniProt Q86UV5)	-0.338
OTUD7B (UniProt Q6GQQ9)	-0.521
OTUD4 (UniProt Q01804)	-0.46
